# TRAIL sens C8: caspase-8 TRAIL sensitization. NB7+C8 cells + TRAIL, ATPlite viability luminescence. inhibition (viability loss, TRAIL sensitization), % at 10 µM. 1% of 360,000 active;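 active = compounds causing at least 50% loss of cell viability in the single-dose screen, relative to plate controls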
# Platelet DG rel: modulates dense granule release in human platelets; human platelet-rich plasma, SFLLRN dense granule ATP release, luminescence; inhibition, %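 (compounds screened at 7.5 µM in platelet-rich plasma)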; 0.22% of 300,000 active;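 active = mean replicate score, as percent of positive control, at or above 50; inconclusive = mean below 50 but at least one replicate at or above 50; inactive = mean and every replicate below 50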
# STAT1 inh-1: reduces IFN-gamma driven STAT1 reporter signal | NIH 3T3 STAT1-luciferase reporter, luminescence | inhibition, % at 5.5 µM | 0.35% of 200,000 active | AID 920;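 active = inhibition above a set limit, the mean inhibition across all tested compounds plus 3 SD, cut at about 34% in these data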;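 note: 0% = IFN-gamma with DMSO and 100% = IFN-gamma with 300 µM nifuroxazide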
# STAT3 inh-1: reduces IL-6 driven STAT3 reporter signal; AID 862; inhibition, % at 5.5 µM; 0.89% of 190,000 active; U3A cells, IL-6 STAT3-luciferase reporter, luminescence; host cell line lacks STAT1;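 active = inhibition above the mean inhibition across all screened compounds plus 3 SD, cut at about 44% in these data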;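 note: 0% = DMSO only wells and 100% = 100 µM nifuroxazide control wells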
# PPC-1+TRAIL kill: PPC-1 cancer cell killing with TRAIL present; cell killing (% activity), % at 4 µM or 5 µM; PPC-1 cells + TRAIL, ATPLite viability luminescence; 0.41% of 220,000 active; AID 1443;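 active = cell killing above 50% in the first pass at 4 µM, then a duplicate retest at 5 µM averaging 50% or more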;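 note: plate controls were cells with TRAIL plus DMSO for no effect and medium-only wells lacking cells for full effect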
# STAT3 inh-2: confirmation of STAT3 signaling inhibitors. shares compounds with STAT3 inh-1. 45% of 1,200 active. inhibition, % at 5.7 µM. U3A cells, IL-6 STAT3 luciferase reporter, luminescence; cell line lacks STAT1;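 active = inhibition above the hit cutoff computed for the primary STAT3 screen, cut at about 44% in these data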;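 note: 0% = IL-6 plus DMSO and 100% = IL-6 plus nifuroxazide control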
# NFkB inh STAT3ct: NF-kappaB inhibition in STAT3 inhibitor counter-screen; shares compounds with STAT3 inh-1; HEK293T NF-kB luciferase reporter, TNF-alpha induced; inhibition, % at 5.7 µM; 36% of 1,200 active; AID 1308;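 active = inhibition above the mean of solvent-only control wells plus 3 SD, cutoff set per campaign, cut at about 13% in these data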;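 note: 0% = TNF-alpha with DMSO and 100% = TNF-alpha with MG high control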
# STAT1 inh 2: STAT1 inhibition in STAT3 inhibitor counter-screen; shares compounds with STAT3 inh-1; NIH 3T3 STAT1-luciferase reporter, IFN-gamma induced, luminescence; inhibition, % at 5.7 µM; 27% of 1,200 active; AID 1317;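 active = inhibition above the mean plus 3 SD of solvent-only control wells, limit set per screening run, cut at about 16% in these data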;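 note: 0% = DMSO with IFN-gamma and 100% = nifuroxazide control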
# STAT1 inh-2: confirmation of STAT1 signaling inhibitors; inhibition, % at 5.5 µM; AID 1263; NIH 3T3 STAT1-luciferase reporter, IFN-gamma, luminescence; 55% of 200 active; shares compounds with STAT1 inh-1;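 active = triplicate mean inhibition exceeding the hit cutoff computed for the primary STAT1 screen, cut at about 35% in these data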;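 note: 0% = DMSO with IFN-gamma and 100% = 300 µM nifuroxazide with IFN-gamma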
# NFkB inh: NF-kappaB inhibition in STAT1 inhibitor counter-screen | shares compounds with STAT1 inh-1 | HEK293T NF-kB luciferase reporter, TNF-alpha induced, luminescence | inhibition, % at 5.7 µM | 30% of 200 active;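 active = inhibition above the mean of solvent-only control wells plus 3 SD of those wells, cut at about 15% in these data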;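 note: 0% = DMSO with TNF-alpha and 100% = MG-132 control with TNF-alpha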
# STAT3 inh 2: inhibits STAT3, counter-screen to STAT1 inhibitors; shares compounds with STAT1 inh-1; U3A cells, IL-6 STAT3 luciferase reporter, luminescence; cells lacking STAT1; inhibition, % at 5.7 µM; 20% of 200 active; AID 1310;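 active = inhibition above the mean of solvent-only control wells plus 3 SD, set per campaign, cut at about 25% in these data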;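 note: 0% = IL-6 plus DMSO and 100% = IL-6 plus nifuroxazide control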
# PPC1 cytotox: kills PPC-1 cells; shares compounds with PPC-1+TRAIL kill; PPC-1 viability, ATPlite luminescence, overnight; cytotoxicity, % at 5 µM; 50% of 1,200 active; AID 1447;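 active = reconfirmed compounds whose average cytotoxicity reaches 50% or more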;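 note: 0% = DMSO-treated cells and 100% = wells holding medium but no cells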
# Active calls of the source: *; ? = inconclusive; nt = not tested or not shown. Compounds with a hit are over-represented: about 1.6% of the library has one in this group of screens.
SMILES,TRAIL sens C8,Platelet DG rel,STAT1 inh-1,STAT3 inh-1,PPC-1+TRAIL kill,STAT3 inh-2,NFkB inh STAT3ct,STAT1 inh 2,PPC1 cytotox,others
CCNC(=O)CN(c1ccc(Cl)cc1)S(=O)(=O)c1ccccc1,-5,-3,-10,10,-2,nt,nt,nt,nt,
CCOc1ccc(S(=O)(=O)Nc2cccc(C)c2)c2cccnc12,-3,15,37*,11,13,nt,nt,nt,nt,STAT1 inh-2=25;NFkB inh=-2;STAT3 inh 2=7
O=C(Nc1ccc(-c2nc3cccnc3s2)cc1)C1CCCO1 (centres undefined),-5,98*,23,84*,62*,66*,16*,-14,64*,
CCOC(=O)c1ccc2c(c1)NCc1cccc(OC)c1O2,18,-4,nt,nt,4,nt,nt,nt,nt,
C[C@@H]1CN([C@@H](C)CO)C(=O)c2cc(Br)cnc2O[C@H]1CN(C)Cc1cccc(C(=O)O)c1,-7,nt,nt,nt,nt,nt,nt,nt,nt,
COC(=O)Cc1[nH]n(-c2nc3ccccc3s2)c(=O)c1C(C)=Nc1ccc(Cl)cc1,15,17,nt,nt,0,nt,nt,nt,nt,
Cc1c(/C=N\NC(=O)C2(C)CC2(Cl)Cl)cnn1C (centres undefined),-14,17,1,-9,21,nt,nt,nt,nt,
CCC(=O)Nc1cc2nn(-c3ccc(OC)cc3)nc2cc1C,59*,4,-35,44*,58*,40,-2,-51,49,
Cc1ccc(C(=O)N2CCN(c3nc4ccccc4n3C)CC2)cc1,20,-5,nt,nt,nt,nt,nt,nt,nt,
COc1ccc2cc(C#N)c(SCC(=O)Nc3nonc3C)nc2c1,-14,-4,nt,nt,nt,nt,nt,nt,nt,
COc1cccc(C(=O)/C=C/Nc2cccc(O)c2)c1,82*,68*,20,102*,85*,96*,14*,23*,86*,
NC(=O)c1ccccc1N/C=C/C(=O)c1ccc(Cl)cc1,88*,41,9,60*,84*,27,-2,-84,84*,
Cc1cc2cc(CN(Cc3ccc4c(c3)OCO4)Cc3nnnn3C3CCCC3)c(=O)[nH]c2cc1C,10,7,-6,0,-20,nt,nt,nt,nt,
Cc1ccc(-c2cc3c(N=O)c4ccccc4c-3n[nH]2)cc1,93*,?,33,117*,95*,98*,80*,2,94*,
CCC(=O)NC(=S)Nc1ccc(NC(=S)NC(=O)c2ccccc2)cc1,-12,0,83*,16,nt,nt,nt,nt,nt,STAT1 inh-2=53*;NFkB inh=38*;STAT3 inh 2=11
Cc1cccc(C)c1NC(=O)C1(C)CN(S(C)(=O)=O)CC(=O)N1Cc1ccco1 (centres undefined),1,nt,nt,nt,nt,nt,nt,nt,nt,
COc1ccc(-n2c(-c3ccccc3)c[n+]3c2CCC3)cc1,17,25,nt,nt,9,nt,nt,nt,nt,
CCOc1ccc(C(=O)Nc2cc(C)on2)cc1,64*,10,-4,46*,47,2,-23,-52,50*,
COc1ccc(OC)c(CN2C(=O)c3ccccc3C2c2nnnn2Cc2ccccc2)c1 (centres undefined),-7,nt,nt,nt,nt,nt,nt,nt,nt,
COC(=O)c1sc(NC(=O)OCc2ccccc2)nc1CCNC(=O)OC(C)(C)C,9,nt,nt,nt,nt,nt,nt,nt,nt,
OC(c1ccc(CN2CCCCC2)cc1)c1ncc(-c2ccccc2)[nH]1 (centres undefined),2,nt,nt,nt,nt,nt,nt,nt,nt,
Oc1ccccc1/C=N/Nc1nccnc1Cl,17,2,-6,26,27,nt,nt,nt,nt,
O=Nc1c2cc(-c3ccccc3)[nH]nc-2c2ccccc12,72*,?,-6,98*,74*,48*,30*,-17,75*,
CN(c1ccccc1C(=O)Nc1ccc(S(=O)(=O)N2CCCC2)cc1)S(C)(=O)=O,-2,-3,-8,-7,-1,nt,nt,nt,nt,
CCOc1cc(-c2noc(N)c2C#N)cc(OCC)c1OCC,4,0,40*,14,31,nt,nt,nt,nt,STAT1 inh-2=42*;NFkB inh=0;STAT3 inh 2=10
SMILES,TRAIL sens C8,Platelet DG rel,STAT1 inh-1,STAT3 inh-1,PPC-1+TRAIL kill,STAT3 inh-2,NFkB inh STAT3ct,STAT1 inh 2,PPC1 cytotox,others
CCCC(=O)Nc1cccc(-c2nc3ccccc3c(=O)o2)c1,40,5,37*,25,29,nt,nt,nt,nt,STAT1 inh-2=16;NFkB inh=5;STAT3 inh 2=7
COc1ccc(C(=O)/C(C#N)=N/Nc2cccc([N+](=O)[O-])c2)cc1,-7,10,44*,24,19,nt,nt,nt,nt,STAT1 inh-2=21;NFkB inh=6;STAT3 inh 2=2
COc1ccc(C(=O)N=c2nc3ccccn3s2)cc1,91*,50*,-91,57*,90*,16,-40,-189,90*,
COC(=O)[C@]1(C)CCC[C@@]2(C)C3CC[C@@]4(C)C[C@]3(CCC21)CC(=O)N4 (some centres undefined),-6,nt,nt,nt,nt,nt,nt,nt,nt,
CCC(=O)Nc1cc2nn(-c3ccc(C)cc3)nc2cc1C,65*,1,-6,82*,59*,51*,14*,-107,55*,
CC(C)c1nnc(NC(=O)CCS(=O)(=O)c2nc(-c3cccs3)cc(C(F)(F)F)n2)s1,4,-1,37*,7,-1,nt,nt,nt,nt,STAT1 inh-2=44*;NFkB inh=15*;STAT3 inh 2=6
COc1ccc(-n2nnnc2S(=O)(=O)Cc2ccc(C(=O)O)cc2)cc1,13,3,26,6,18,nt,nt,nt,nt,
CCCCC(=O)N/N=C(C)/C=C/c1ccccc1F,2,0,45*,6,10,nt,nt,nt,nt,STAT1 inh-2=14;NFkB inh=-11;STAT3 inh 2=-37
CC(C)c1onc(C(=O)N2CCN(c3ccccc3)CC2)c1[N+](=O)[O-],10,0,nt,nt,12,nt,nt,nt,nt,
COC(=O)C1=C(N)Oc2cc(C)n(CCCn3ccnc3)c(=O)c2C1c1cccc(Cl)c1 (centres undefined),-7,3,nt,nt,7,nt,nt,nt,-1,
Cc1ccc2nc(-c3ccc(NC(=O)C4CCCO4)cc3)[nH]c2c1 (centres undefined),57*,8,6,72*,65*,32,-4,-104,64*,
Cc1cc2nc(-c3ccc(SCc4ccc(C(=O)O)cc4)nc3)[nH]c2cc1C,7,-1,-18,3,20,nt,nt,nt,nt,
O=C(Nc1ccc(NC(=O)c2ccco2)nc1)c1ccco1,69*,15,-1,54*,53*,5,-22,-62,52*,
Cc1ccc(C(=O)/C=C/Nc2ccccc2C(N)=O)cc1,90*,32,-11,76*,93*,38,8,-63,93*,
O=C(CN1CCC(NC(=O)c2ccccc2F)CC1)Nc1ccc2c(c1)OCCO2,-5,0,6,8,9,nt,nt,nt,-9,

# Screening data as filed in PubChem.
